# Assay outcomes deposited in PubChem BioAssay by National Center for Advancing Translational Sciences (NCATS).
# Most compounds without a hit are left out; they make up all but 7.9% or so of the library.
# HT1080NT lethal – kills 2HG-producing HT-1080-NT fibrosarcoma cells. HT-1080-NT fibrosarcoma viability, CellTiter-Glo ATP luminescence, 48 h. AID 686970. hit rate 1.6% among 360,000. Potency, µM (top dose mostly 46.1 µM), without a hit: at the top dose activity, negative = less viability, hits mostly cytotoxic;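 further: NT is the 2HG producing partner of a matched IDH1 knockdown line; 0% = DMSO-treated cells and -100% = media-only wells without cells; nearly all actives have a fitted effect of over 55% in size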
#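 Luminescent CellTiter-Glo readout after 48 hours of compound exposure at 37 degrees C defined viability of HT-1080-NT cells. Activity was normalized to DMSO wells and cell-free media wells; concentration-response curves were fitted and assigned curve classes.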
# MCF10A rereplic – induces DNA re-replication in MCF 10a normal breast cells; MCF 10A DNA re-replication, Hoechst nuclear intensity, 48 h; Potency, µM (doses to about 46.1 µM), for inactives: at the highest dose activity, positive = re-replication, actives largely listed as activators; AID 624296; hit rate 2.9% among 350,000; further: % of control where 0% means no effect; nearly all actives have a fitted effect of over 50% in size
# SW480 rereplic – inducers of DNA re-replication in SW480 colon cancer cells; SW480 DNA re-replication, Hoechst DNA content imaging, 48 h; Potency, µM (highest dose often 46.1 µM), inactives show at the top dose re-replication activation, hits mostly activators; hit rate 1.8% among 340,000; further: % of control where 0% means no effect; nearly all actives have a fitted effect of over 55% in size
#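 Compounds, transferred as 23 nL by pin tool, were incubated with cells for 48 hr; DNA content per nucleus was then quantified by Hoechst staining and fluorescence plate imaging.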
# KB-V1 cytotox – kills drug-selected multidrug resistant KB-V1 cells; KB-V1 MDR cells viability, CellTiter-Glo, 72 h; Potency, µM (titrated, usually from 46.1 µM), actives largely listed as cytotoxic; hit rate 3.4% among 400,000; AID 1347076; further: on the % scale 0 is the no-effect control and ±100 the full control effect; nearly all actives have a fitted effect of over 60% in size
#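 KB-V1 cells (P-gp-expressing MDR subline of KB-3-1) in phenol-red-free DMEM with 10% FBS were exposed to library compounds over a concentration series for 72 h at 37 degrees C. Viability read by CellTiter-Glo luminescence; concentration-effect curves fitted after normalization.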
# KB-3-1 cytotox – kills parental KB-3-1 adenocarcinoma cells | KB-3-1 viability, CellTiter-Glo ATP luminescence, 72 h | Potency, µM (top dose mostly 46.1 µM), usual class: cytotoxic | AID 1347075 | hit rate 1.4% among 400,000; further: on the % scale 0 is the no-effect control and ±100 the full control effect; nearly all actives have a fitted effect of over 60% in size
#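 Cells are dispensed, compounds pinned in, plates held at 37 °C for 72 h, then CellTiter-Glo is added and luminescence read after 10 minutes. Cell line: parental KB-3-1 in phenol-red-free DMEM, 10% FBS.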
# HT1080 IDH1KD tx – kills HT-1080 cells with IDH1 knockdown | Potency, µM (doses to about 46.1 µM), without a hit: at the highest dose activity, negative = toxicity, hits mostly cytotoxic | AID 686971 | HT-1080 IDH1 knockdown viability, ATP luminescence, 48 h | hit rate 2% among 360,000;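 further: 0% = DMSO wells and -100% = cell-free medium wells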
#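 IDH1KD HT-1080 cells, 750/well, RPMI + 5% FBS; compound pinned after 2 h settling; 48 h, 37 °C; CellTiter-Glo luminescence; % activity normalised to DMSO and no-cell wells; curves fitted, classed by r2 and efficacy.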
# Starred values were filed as active, the others as inactive; i = inactive; ? = inconclusive; . = not tested or not shown; [ ] = remark or other dose. The call rests on the fitted dose curve; in most records, active means well fitted curve in the direction sought with a large enough effect; inconclusive means small, poorly fitted or top-dose-only effect, or another doubt; inactive means no such curve, though single readings can be large; an effect the other way counts as inactive or inconclusive. Potency means the concentration at half of the fitted maximal effect.
SMILES,HT1080NT lethal,MCF10A rereplic,SW480 rereplic,KB-V1 cytotox,KB-3-1 cytotox,HT1080 IDH1KD tx
CNC(=S)NC1CC2CCCC(C1)N2CC(C)C (stereo unspecified),2.8%,3.2%,2.9%,i,i,13.2%
O=C(Cc1ccc(N(CCCl)CCCl)cc1)NC(Cc1ccc(Cl)cc1)C(=O)O (stereo unspecified),14.9%,-5.8%,1.4%,i,i,8.9%
CCCNS(=O)(=O)c1ccc(OCC(=O)N2CCN(Cc3ccccc3)CC2)cc1,-1.8%,3.4%,1.8%,8.2µM*,?,-11.6%
CN(C)C(=S)SC(=S)N(C)C,.,3.2%,2.66µM*,.,.,.
Cc1ccc(CN2C3CCCC2CC(NC(=S)NCc2ccccc2)C3)cc1 (stereo unspecified),23.1µM*,6.0%,?,i,i,?
Cc1ccc2scc(N3CCN(C)CC3)c(=O)c2c1,.,.,.,i,i,.
CC1(C)CC2CC(C)(CN2c2ncnc3ccccc23)C1 (stereo unspecified),?,21.6%,?,i,i,?
CC1CC2(C)C(CCC3C2CCC2(C)C(OP(=O)(N4CC4)N4CC4)CCC32)CC1=O (stereo unspecified),23.8%,13µM*,-2.8%,i,i,4.2%
CCN(CCNc1ccc([N+](=O)[O-])c2cccnc12)S(=O)(=O)c1ccccc1,5.2%,10.4%,-8.6%,i,i,9.3%
COC(=O)C1=C(c2ccc3ccccc3c2)C[C@@H]2CC[C@H]1N2C,2.8%,10.9%,-5.0%,i,i,0.0%
Cc1cccc(-n2c(/C=C/c3ccc([N+](=O)[O-])o3)nc3ccccc3c2=O)c1,5.2%,2.31µM*,6.51µM*,10.3µM*,10.3µM*,?
CCOc1c(P(=S)(N(C)C)N(C)C)c(C)nn1-c1ccccc1,15.0%,5.1%,-5.0%[9.22 µM],i,i,9.8%
O=Cc1cn(Cc2ccc([N+](=O)[O-])cc2)c2ccccc12,-21.9%,18.4µM*,?,?,6.51µM*,-22.7%
O=C1C(I)=CC(=C(c2cc(I)c(O)c(I)c2)c2ccccc2C(=O)O)C=C1I,.,?,-2.7%,.,.,.
CCOc1ccccc1NC(=O)c1cccn(Cc2ccccc2C)c1=O,.,.,.,?,i,.
O=C(COc1ccc(S(=O)(=O)N2CCOCC2)cc1)N1CCN(Cc2ccc3c(c2)OCO3)CC1,-17.2%,21.8%,-13.5%,16.4µM*,i,-19.9%
CCN(C[C@H]1N[C@@](C)(C(=O)OC)[C@H]2C(=O)N(Cc3ccccc3)C(=O)[C@@H]12)C(=O)Nc1ccccc1,0.2%,1.2%,?,i,i,-1.7%
CCCCn1c(=O)c(C(=O)Nc2ccc(C)cn2)c(O)c2ccccc21,3.5%,-2.4%,-3.2%,?,i,8.4%
O=c1[nH]c2ccccc2n1C1CCN(C(c2cc3ccccc3o2)c2nnnn2Cc2ccccc2)CC1 (stereo unspecified),10.3µM*,.,.,?,?,8.2µM*
CCN(CC)CCCOC(=O)C(OC(C)C)(c1ccccc1)c1ccccc1,?,1.6%,?,8.2µM*,?,?
CCCCCCn1c(=O)c(C(=O)Nc2cnccn2)c(O)c2ccccc21,-20.8%,?,-4.6%,1.3µM*,2.06µM*,?
C[C@@H]1CN([C@H](C)CO)C(=O)c2c(c3ccccc3n2C)-c2ccccc2CO[C@H]1CN(C)Cc1ccc(-c2ccccc2)cc1,20.6µM*,.,.,?,?,16.4µM*
S=C=Nc1ccccn1,24.8%,12.1%,-7.3%,i,i,11.8%
N#CC1(N2CCCCC2)CCCCC1,.,7.9%,-1.7%,.,.,.
CC1Cc2ccccc2N1Cc1cccc(S(=O)(=O)N(C)C)c1 (stereo unspecified),-26.6%,?,0.6%,i,i,-23.0%
SMILES,HT1080NT lethal,MCF10A rereplic,SW480 rereplic,KB-V1 cytotox,KB-3-1 cytotox,HT1080 IDH1KD tx
CC(C)Oc1cc(-n2c(=S)[nH]c3ccccc3c2=O)c(Cl)cc1Cl,-27.1%,84.0%,9.1%,23.1µM*,?,?
Cc1nc2ccccc2c(=O)n1/N=C/c1cc(Br)cc(Br)c1O,-25.0%,26.9%,7.31µM*,i,i,?
COc1cc(/C=C2\C(=O)NC(=O)N(c3ccccc3)C2=O)cc(OC)c1OC,10.2%,-5.9%,-0.7%,i,i,12.0%
CN(C)c1ccc(-[n+]2c(-c3ccccc3)cc(-c3ccccc3)cc2-c2ccccc2)cc1,10.3µM*,?,?,20.6µM*,0.651µM*,2.59µM*
C[C@H](N)Cc1ccccc1,.,0.4%,2.4%,.,.,.
O=C(Nc1cccnc1)c1ccc(Cl)c(S(=O)(=O)N2CCCCCC2)c1,?,7.8%,5.9%,?,i,?
C[C@H]1CCC/C=C/[C@@H]2C[C@H](O)C[C@H]2[C@@H](O)/C=C/C(=O)O1,?,4.6%,?,0.184µM*,0.184µM*,0.146µM*
O=C(COc1cccc(Cl)c1)N1CCN(CCc2ccncc2)CC1,.,.,.,i,i,.
O=Cc1ccco1,.,-0.6%,-1.4%,.,.,.
Cc1ccc(C(=O)Nc2ccccc2)cc1S(=O)(=O)N1CCCC1,.,.,.,14.6µM*,?,.
C[n+]1c(-c2ccccc2)cc(-c2ccc(Cl)cc2)cc1-c1ccccc1,?,-4.0%,?,i,?,?
O=C(CCl)c1ccc(Oc2ccc(C(=O)CCl)cc2)cc1,.,26.6µM*,17.7%,.,.,.
CCCCn1c(=O)c(C(=O)Nc2ccccn2)c(O)c2ccccc21,-0.5%,5.9%,-42.6%,i,10.3µM*,4.7%
CCCCN=C[C@]12CCC(O)CC1(O)CCC1[C@@H]2CC[C@]2(C)[C@H](C3C=CC(=O)O3)CCC12O (stereo partly specified),1.84µM*,?,2.31µM*,0.517µM*,0.231µM*,1.46µM*
CC12CCC3C(CCC4(O)CC(O)CCC34C=O)C1(O)CCC2C1=CC(=O)OC1 (stereo unspecified),1.64µM*,?,?,?,1.3µM*,1.46µM*
CC1CN(C)C(C)(C)CC1(O)c1ccccc1 (stereo unspecified),2.9%,16.4µM*,?,i,i,15.7%
O=C1CCN(C(=O)CCCn2c(=O)oc3ccccc32)CC1,3.2%,0.0%,-12.2%,i,i,5.7%
CCOC(=O)c1ccc(-[n+]2c(-c3ccccc3)cc(-c3ccccc3)cc2-c2ccccc2)cc1,18.4µM*,?,?,i,i,23.1µM*
